Assay outcomes deposited in PubChem BioAssay by The Scripps Research Institute Molecular Screening Center.
hgDAF-12 ag = H. glycines DAF-12 receptor agonists, primary screen, cell-based, luminescence, HEK293, GAL4 fusion, UAS-luciferase. activation, % at 6.8 µM. actives 1.8% (n = 370,000). AID 687014, 2013. HEK293 GAL4-hgDAF12 UAS-luciferase reporter, agonist luminescence; normalized to butyrate control;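 active = activation above a cutoff set at the mean of all screened compounds plus 3 SD, cut at about 10% in these data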;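 note: 0% = DMSO wells and 100% = sodium butyrate wells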
ssDAF-12 act = S. stercoralis DAF-12 nuclear receptor activators, primary screen, cell-based, luminescence, HEK293, GRIP1 co-expression, lit1-tk-luc. Nuclear hormone receptor DAF-12 (Strongyloides stercoralis). HEK293 ssDAF-12/GRIP1 lit1-tk-luc reporter; % of 3 µM dafachronic acid response. activation, % at 6.8 µM. actives 1% (n = 370,000). AID 652126, 2013;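 active = activation above the mean over all tested compounds plus 3 SD, cut at about 0.9% in these data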;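 note: 0% = DMSO-only wells and 100% = 3 µM delta7-dafachronic acid wells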
hcDAF-12 act = H. contortus DAF-12 nuclear receptor activators, primary screen, cell-based, luminescence, HEK293, lit1-tk-luc reporter | AID 652067, 2013 | actives 1.4% (n = 370,000) | HEK293 hcDAF-12 lit1-tk-luc reporter; 0% DMSO, 100% Δ7-dafachronic acid | activation, % at 6.8 µM;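 active = activation above the mean of all tested compounds plus 3 SD, cut at about 5.5% in these data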;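 note: 100% = response to 3 µM Δ7-dafachronic acid high control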
AHR act = AHR activators, primary screen, cell-based, luminescence, luciferase reporter, human; Aryl hydrocarbon receptor (Homo sapiens), P35869; AHR-responsive luciferase reporter cells; activation, % at 5 µM; actives 2.5% (n = 320,000); AID 2796, 2010; in the data active = activation above about 47%;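 note: 0% = vehicle wells and 100% = reference agonist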
DAX1 inh-1 = DAX1 (NR0B1) inhibitors on StAR promoter, primary screen, cell-based, luminescence, SF-1 (NR5A1), full-length DAX-1; HEK293T StAR-luciferase reporter, SF-1/DAX-1 repression relief; inhibition, % at 6.8 µM; actives 1.1% (n = 370,000); AID 652010, 2013;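 active = inhibition above the mean over all tested compounds plus 3 SD, cut at about 3.6% in these data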;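 note: 0% = DAX-1 cells with DMSO and 100% = cells lacking DAX-1 with DMSO; higher inhibition means more luminescence from relief of DAX-1 repression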
DAX1 inh-2 = DAX1 (NR0B1) inhibitors, primary screen, cell-based, HEK293, Gal4-DAX1, luciferase luminescence. HEK293 Gal4-DAX1 luciferase reporter. inhibition, % at 6.75 µM. actives 0.99% (n = 340,000). AID 504766, 2011;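 active = inhibition above the mean over all tested compounds plus 3 SD, cut at about 4.2% in these data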;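 note: 0% = DAX1-transfected cells with DMSO and 100% = empty-vector control cells with DMSO; inhibition shows as a rise in luminescence from relieved DAX1 repression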
Target sequence (P51843 207-470 limits assumed): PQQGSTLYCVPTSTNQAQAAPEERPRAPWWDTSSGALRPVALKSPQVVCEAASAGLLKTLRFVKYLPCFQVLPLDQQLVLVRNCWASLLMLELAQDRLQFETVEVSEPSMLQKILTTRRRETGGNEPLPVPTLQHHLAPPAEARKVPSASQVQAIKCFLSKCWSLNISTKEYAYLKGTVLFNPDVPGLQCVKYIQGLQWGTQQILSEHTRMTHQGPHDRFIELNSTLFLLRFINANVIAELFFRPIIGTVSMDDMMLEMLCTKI
* marks the source's active call; other numbers are inactive results; · = not tested or not shown. Only some compounds are listed: those with a hit (about 5.7% of all), similar ones and a draw of the others.

SMILES	hgDAF-12 ag	ssDAF-12 act	hcDAF-12 act	AHR act	DAX1 inh-1	DAX1 inh-2
Cc1ccc(NC(=O)C2CCCN(c3ncccn3)C2)cc1F (configuration not stated)	12*	1	2	17	3	1
CCCOc1ccc(-c2nnc(-c3cccs3)o2)cc1	10*	0	4	2	2	2
[O-]/C(=C(\C(=S)Nc1ccccc1F)[n+]1ccccc1)c1ccc(-c2ccccc2)cc1	10	0	2	60*	2	1
Cn1nc(-c2ccccc2)cc1NS(=O)(=O)c1ccc(C#N)cc1	0	-1	0	0	0	4.3*
Cc1ccc(S(=O)(=O)CCC(=O)OCc2cc(=O)oc3cc(C)ccc23)cc1	1	-1	0	-1	-1	-1
CSc1c(CC(=O)Nc2ccccc2)n(C)c2ccccc12	-5	0	2	58*	-1	0
COc1ccc(OC)c2sc(NNC(=O)COc3ccccc3)nc12	2	-1	-1	79*	2	-1
CCC(=O)Nc1ccc(/C(C)=N/NC(=O)c2c(Br)c(C)nn2C)cc1	0	-1	0	11	0	1
CCn1c(COc2ccc(Cl)cc2)nnc1SC1CCc2ccccc2C1=O (configuration not stated)	-3	1.5*	3	11	1	1
Cc1nc2ccccc2n1CCN1CCOCC1	1	0	0	72*	0	1
CC(=O)c1ccccn1	0	-1	-2	-1	0	6.0*
COc1cc(N=Nc2ccc(Br)cc2)cc(C=O)c1O	1	0	-1	·	-1	3
COc1ccc(N2C(=O)c3n[nH]c(C)c3C2c2ccccc2)cc1 (configuration not stated)	2	0	-1	·	1	·
Nc1nc2n(n1)C(=O)CC(c1ccccc1)N2 (configuration not stated)	-6	-2	-1	-2	3.7*	0
O=S(=O)(c1cccs1)N1CN(Cc2ccccc2)c2nc3ccccc3nc21	1	-1	1	4	0	0
Nc1[nH]n(-c2ccccc2)c(=O)c1N=Nc1ccc2c(c1)OCO2	3	-2	-1	121*	1	0
Cc1ccc2nc(SC(C)C(=O)Nc3cccc([N+](=O)[O-])c3)[nH]c2c1 (configuration not stated)	-2	-1	0	66*	0	0
CCOc1ccc(/C=C/C(=O)CCC(=O)O)cc1	3	-2	1	5	3	5.8*
CNc1nc(Nc2ccc(C)c(Cl)c2)c2cnn(C)c2n1	-2	-2	-3	37	-1	-1
COc1ccc(NC(=O)c2sc3nc(C)cc(C)c3c2N)cc1	9	-1	2	0	2	3
COc1cc(OC)c(NC(=S)NCc2ccc(F)cc2)cc1Cl	-3	-2	-2	5	0	4.3*
C=C1[C@H]2O[C@H]2[C@@H](OC(C)=O)[C@@]2(C)[C@@H](OC(C)=O)C[C@@H](OC(C)=O)[C@@](C)(O)[C@@H]2[C@@H](OC(C)=O)[C@@]2(O)[C@@H](C)C(=O)O[C@H]2[C@H]1Cl	1	-1	-1	·	0	0
COc1ccccc1NC(=O)c1sc2nc(C)cc(C)c2c1N	4	0	-1	50*	0	0
COc1ccccc1NS(=O)(=O)c1cccc(C(=O)N/N=C(/C)c2ccc(-n3ccnc3)cc2)c1	4	0	-2	·	-2	1
COc1cc(OC)cc(C(=O)N(CCCN2C(=O)c3cccc4cccc(c34)C2=O)c2cccc(OC)c2)c1	-5	-2	-4	103*	-2	-2
SMILES	hgDAF-12 ag	ssDAF-12 act	hcDAF-12 act	AHR act	DAX1 inh-1	DAX1 inh-2
O=C(N/N=C/c1c[nH]c2ccc(Br)cc12)c1ccn(Cc2ccc(Cl)cc2)n1	4	-1	-1	7	0	0
CCc1ccc2[nH]c3nc(C)cc(C)c3c(=O)c2c1	6	-2	0	48*	0	0
COc1ccc(Nc2nc(NCCO)nc(N3CCCC3)n2)cc1	-1	-1	-1	28	0	2
C=CCn1c(=NC(=O)C2CCCCC2)sc2cc(NC(C)=O)ccc21	1	-2	-2	1	0	-1
Cc1ccc(-c2cc(-c3ccccc3)nc(N/N=C/c3cccnc3)n2)cc1	6	0	1	63*	-2	1
Cc1cc(F)ccc1-c1cc(C(=O)NCc2cccc(C(F)(F)F)c2)[nH]n1	2	-2	-4	·	1	·
C=CCNc1nc(NCCOC)c2sc(-c3ccccc3)cc2n1	-1	-2	-3	·	-4	·
CCc1cc2c(nc1CC)CCCN2Cc1ccccc1C(F)(F)F	-2	-2	-1	·	-3	·
COc1cc(OC)cc(C(=O)Nc2ccc(N3CCN(C(=O)c4cccs4)CC3)cc2)c1	-2	-1	-6	53*	-5	-2
Cn1cccc1C(=O)C(=O)Nc1ccccc1	13*	1.0*	5	-4	3.8*	1
O=C(/C=C/c1cccnc1)c1ccccc1O	1	-1	-3	15	-1	0
COc1ccc(NCc2nnc(-c3ccccc3)o2)cc1	4	0	3	4	0	0
O=C(CSc1cn(CC(=O)N2CCOCC2)c2ccccc12)N1CCOCC1	1	0	2	3	0	1
CC(C)NC(=O)N[C@@H]1C[C@@H]2O[C@@H](CO)CC[C@@H]2O[C@@H]1CCc1ccc(-c2ccc(F)cc2)cc1	1	-1	-1	·	-1	·
Cc1ccc(C(=O)O)cc1NC(=O)C1CCCN1S(=O)(=O)c1cccc2nsnc12 (configuration not stated)	0	1.6*	0	-1	0	0
CN(C)c1ccc(N=Nc2ccc(S(N)(=O)=O)cc2)cc1	11*	0	4	10	2	3
CC1CCCN(Cc2cccc(Oc3ccccc3)c2)C1 (configuration not stated)	-2	-2	1	-1	0	0
Cc1ccc(OCc2nnn(CC(=O)NS(=O)(=O)c3c(C)noc3C)c2-c2ccccc2)cc1	0	-2	-2	·	-1	·
Cc1cccc(C(=O)NCCc2ccccc2)c1	13*	0	3	17	3	3
